# Laboratory results reported in PubChem BioAssay (NCI).
# The panel holds about 79,000 compounds, 15% with a hit somewhere; the sample as a whole holds those more often. A number with no mark means an inactive call. Activity calls are given as the source filed them. Cut-off read from the data, not from the text of the source: active = growth inhibition above about 70%; inactive = the rest.
# Key:
# [1] = NCI Yeast Anticancer Drug Screen. Data for the rad52 strain (AID 147);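 note: 0% = growth of vehicle-treated control cultures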; settings: S. cerevisiae rad52 mutant growth inhibition, stronger effect = higher value
# Outline: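 Growth of repair-deficient yeast cells was compared between compound-treated and vehicle-treated cultures to give percent inhibition.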
# [2] = NCI Yeast Anticancer Drug Screen. Data for the wt1 strain (AID 149);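 note: 0% = growth of vehicle-treated wt1 cultures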; settings: S. cerevisiae wt1 strain (SPY 50644) growth inhibition, stronger effect = higher value
# Outline: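 Yeast wt1 strain exposed to compounds; growth inhibition measured relative to vehicle-treated controls.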
# [3] = NCI Yeast Anticancer Drug Screen. Data for the rad50EPP+ strain (AID 151);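 note: 0% = growth of vehicle-treated control cultures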; settings: S. cerevisiae rad50 mutant strain, stronger effect = higher value
# Outline: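 Measured: growth inhibition of rad50EPP+ yeast. Reference: vehicle-treated controls. Screen uses strains with defined genetic alterations in DNA damage repair or cell cycle control.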
# [4] = NCI Yeast Anticancer Drug Screen. Data for the mgt1 strain (AID 153); settings: S. cerevisiae mgt1 mutant growth inhibition, stronger effect = higher value
# Outline: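 Compounds were applied to mgt1 mutant yeast, and growth was then compared against vehicle-treated control cultures to give percent inhibition.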
# [5] = NCI Yeast Anticancer Drug Screen. Data for the rad50 strain (AID 155);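 note: 0% = growth of vehicle-only cultures of the same strain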; settings: S. cerevisiae rad50 strain growth inhibition, stronger effect = higher value
# Outline: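 Yeast carrying a defined DNA repair defect were exposed to test compounds, and growth was compared with vehicle-treated controls to give percent inhibition.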
# [6] = NCI Yeast Anticancer Drug Screen. Data for the mec2-1 strain (AID 157); settings: S. cerevisiae mec2-1 strain, stronger effect = higher value
# Outline: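 Compounds were applied to mec2-1 yeast cells. Their growth was then compared with that of vehicle-treated cultures to give growth inhibition.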
# [7] = NCI Yeast Anticancer Drug Screen. Data for the rad14 strain (AID 159);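 note: 0% = growth of vehicle-treated control cultures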; settings: S. cerevisiae rad14 strain growth inhibition, stronger effect = higher value
# Outline: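 Yeast cells carrying a defined DNA-repair defect were exposed to compounds, and growth inhibition was calculated relative to vehicle-treated control cultures.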
# [8] = NCI Yeast Anticancer Drug Screen. Data for the sgs1 mgt1 strain (AID 161);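 note: 0% = growth of cultures given vehicle only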; settings: S. cerevisiae sgs1 mgt1 strain, stronger effect = higher value
# Outline: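 This yeast growth screen uses a strain with defined DNA-repair lesions; compound-treated growth is compared with vehicle-treated growth.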
# [9] = NCI Yeast Anticancer Drug Screen. Data for the CLN2oe strain (AID 163);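 note: 0% = growth of vehicle-only control cultures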; settings: S. cerevisiae CLN2oe strain, stronger effect = higher value
# Outline: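 Cells of an engineered yeast line with disturbed cell-cycle regulation are treated with compound. Inhibition of growth is then calculated relative to the vehicle-treated reference.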
# [10] = NCI Yeast Anticancer Drug Screen. Data for the cln2 rad14 strain (AID 165);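 note: 0% = growth equal to vehicle treated cultures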; settings: S. cerevisiae cln2 rad14 strain, stronger effect = higher value
# Outline: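 Strain: cln2 rad14 yeast, altered in cell cycle control and DNA damage repair. Read-out: growth inhibition vs vehicle.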
# [11] = NCI Yeast Anticancer Drug Screen. Data for the bub3 strain (AID 167); settings: S. cerevisiae bub3 mutant strain, stronger effect = higher value
# Outline: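 Compounds were applied to a genetically altered yeast strain carrying a cell-cycle control defect. Growth inhibition was scored against vehicle-treated controls.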
# [12] = NCI Yeast Anticancer Drug Screen. Data for the wt2 strain (AID 169);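 note: 0% = growth of vehicle-treated yeast cultures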; settings: S. cerevisiae wt2 strain growth inhibition, stronger effect = higher value
# Outline: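 Growth of compound-treated yeast is measured and expressed as inhibition relative to vehicle-only controls.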
# [13] = NCI Yeast Anticancer Drug Screen. Data for the mlh1 strain (AID 171);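 note: 0% = growth of vehicle-treated control cultures of the same strain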; settings: S. cerevisiae mlh1 strain growth inhibition, stronger effect = higher value
# Outline: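 Test agents were incubated with yeast bearing a defined DNA damage repair or cell cycle control alteration; values are growth inhibition normalised to vehicle-treated cultures.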
# [14] = NCI Yeast Anticancer Drug Screen. Data for the sgs1 strain (AID 173);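 note: 0% = growth of vehicle-only control cultures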; settings: S. cerevisiae sgs1 mutant, stronger effect = higher value
# Outline: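 Strain with an altered DNA repair or cell cycle pathway exposed to compound. Growth then measured. Value = inhibition versus vehicle control.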
# [15] = NCI Yeast Anticancer Drug Screen. Data for the mlh1 rad18 strain (AID 175); settings: S. cerevisiae mlh1 rad18 strain growth inhibition, stronger effect = higher value
# Outline: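 A repair-deficient yeast strain is exposed to test compound, and growth is scored relative to vehicle-treated controls.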
# [16] = NCI Yeast Anticancer Drug Screen. Data for the rad18 strain (AID 177); settings: S. cerevisiae rad18 mutant growth inhibition, stronger effect = higher value
# Outline: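 DNA-repair-defective yeast; compound treatment; growth inhibition scored against vehicle.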
# [17] = at 5.0 µM (retest, dose inferred, filed as 0.5)
# [18] = at 50.0 µM (retest, dose inferred, filed as 5.0)
compound,measurement,setting,value
CCCCCCCCCCCCCCCCCCNc1nc(=O)n(C2CC(OP(=O)(O)OCC3OC(n4cc(F)c(=O)[nH]c4=O)CC3O)C(CO)O2)cc1F (stereo unspecified),growth inhibition,[1]; at 1.2 µM,14%
same,growth inhibition,[1]; at 3.7 µM,12%
same,growth inhibition,[1]; at 11.0 µM,-1%
same,growth inhibition,[1]; at 33.0 µM,11%
same,growth inhibition,[1]; at 100.0 µM,66%
same,growth inhibition,[2]; at 1.2 µM,4%
same,growth inhibition,[2]; at 3.7 µM,-4%
same,growth inhibition,[2]; at 11.0 µM,-13%
same,growth inhibition,[2]; at 33.0 µM,-8%
same,growth inhibition,[2]; at 100.0 µM,46%
same,growth inhibition,[3]; at 1.2 µM,9%
same,growth inhibition,[3]; at 3.7 µM,12%
same,growth inhibition,[3]; at 11.0 µM,7%
same,growth inhibition,[3]; at 33.0 µM,8%
same,growth inhibition,[3]; at 100.0 µM,23%
same,growth inhibition,[4]; at 1.2 µM,25%
same,growth inhibition,[4]; at 3.7 µM,8%
same,growth inhibition,[4]; at 11.0 µM,-1%
same,growth inhibition,[4]; at 33.0 µM,32%
same,growth inhibition,[4]; at 100.0 µM,77% (active)
same,growth inhibition,[5]; at 1.2 µM,27%
same,growth inhibition,[5]; at 3.7 µM,28%
same,growth inhibition,[5]; [17],34%
same,growth inhibition,[5]; at 11.0 µM,22%
same,growth inhibition,[5]; at 33.0 µM,37%
same,growth inhibition,[5]; [18],88% (active)
same,growth inhibition,[5]; at 50.0 µM,83.9% (active)
same,growth inhibition,[5]; at 100.0 µM,88% (active)
same,growth inhibition,[6]; at 1.2 µM,9%
same,growth inhibition,[6]; at 3.7 µM,15%
same,growth inhibition,[6]; [17],24%
same,growth inhibition,[6]; at 11.0 µM,3%
same,growth inhibition,[6]; at 33.0 µM,-1%
same,growth inhibition,[6]; [18],91% (active)
same,growth inhibition,[6]; at 50.0 µM,89.4% (active)
same,growth inhibition,[6]; at 100.0 µM,61%
same,growth inhibition,[7]; at 1.2 µM,9%
same,growth inhibition,[7]; at 3.7 µM,0%
same,growth inhibition,[7]; at 11.0 µM,3%
same,growth inhibition,[7]; at 33.0 µM,-4%
same,growth inhibition,[7]; at 100.0 µM,51%
same,growth inhibition,[8]; [17],59%
same,growth inhibition,[8]; [18],95% (active)
same,growth inhibition,[8]; at 50.0 µM,87.7% (active)
same,growth inhibition,[9]; at 1.2 µM,-23%
same,growth inhibition,[9]; at 3.7 µM,-33%
same,growth inhibition,[9]; at 11.0 µM,-42%
same,growth inhibition,[9]; at 33.0 µM,-9%
same,growth inhibition,[9]; at 100.0 µM,54%
same,growth inhibition,[10]; [17],7%
same,growth inhibition,[10]; [18],68%
same,growth inhibition,[10]; at 50.0 µM,86.3% (active)
same,growth inhibition,[11]; at 1.2 µM,4%
same,growth inhibition,[11]; at 3.7 µM,5%
same,growth inhibition,[11]; [17],15%
same,growth inhibition,[11]; at 11.0 µM,-27%
same,growth inhibition,[11]; at 33.0 µM,-10%
same,growth inhibition,[11]; [18],93% (active)
same,growth inhibition,[11]; at 50.0 µM,68.3%
same,growth inhibition,[11]; at 100.0 µM,40%
same,growth inhibition,[12]; at 1.2 µM,-38%
same,growth inhibition,[12]; at 3.7 µM,-34%
same,growth inhibition,[12]; at 11.0 µM,-68%
same,growth inhibition,[12]; at 33.0 µM,15%
same,growth inhibition,[12]; at 100.0 µM,79% (active)
same,growth inhibition,[13]; at 1.2 µM,10%
same,growth inhibition,[13]; at 3.7 µM,19%
same,growth inhibition,[13]; at 11.0 µM,7%
same,growth inhibition,[13]; at 33.0 µM,18%
same,growth inhibition,[13]; at 100.0 µM,75% (active)
same,growth inhibition,[14]; at 1.2 µM,1%
same,growth inhibition,[14]; at 3.7 µM,-5%
same,growth inhibition,[14]; at 11.0 µM,-9%
same,growth inhibition,[14]; at 33.0 µM,22%
same,growth inhibition,[14]; at 100.0 µM,78% (active)
same,growth inhibition,[15]; [17],34%
same,growth inhibition,[15]; [18],93% (active)
same,growth inhibition,[15]; at 50.0 µM,86% (active)
same,growth inhibition,[16]; at 1.2 µM,9%
same,growth inhibition,[16]; at 3.7 µM,-9%
same,growth inhibition,[16]; at 11.0 µM,-16%
same,growth inhibition,[16]; at 33.0 µM,35%
same,growth inhibition,[16]; at 100.0 µM,89% (active)
CC(=O)Oc1ccc2c(c1)Cc1cc(N3C(=O)C=CC3=O)ccc1-2,growth inhibition,[1]; at 1.2 µM,10%
same,growth inhibition,[1]; at 3.7 µM,29%
same,growth inhibition,[1]; at 11.0 µM,73% (active)
same,growth inhibition,[1]; at 33.0 µM,96% (active)
same,growth inhibition,[1]; at 100.0 µM,95% (active)
same,growth inhibition,[2]; at 1.2 µM,1%
same,growth inhibition,[2]; at 3.7 µM,12%
same,growth inhibition,[2]; at 11.0 µM,35%
same,growth inhibition,[2]; at 33.0 µM,93% (active)
same,growth inhibition,[2]; at 100.0 µM,97% (active)
same,growth inhibition,[3]; at 1.2 µM,81% (active)
same,growth inhibition,[3]; at 3.7 µM,96% (active)
same,growth inhibition,[3]; at 11.0 µM,98% (active)
same,growth inhibition,[3]; at 33.0 µM,97% (active)
same,growth inhibition,[3]; at 100.0 µM,92% (active)
same,growth inhibition,[4]; at 1.2 µM,7%
same,growth inhibition,[4]; at 3.7 µM,19%
same,growth inhibition,[4]; at 11.0 µM,58%
same,growth inhibition,[4]; at 33.0 µM,98% (active)
same,growth inhibition,[4]; at 100.0 µM,95% (active)
same,growth inhibition,[5]; at 1.2 µM,7%
same,growth inhibition,[5]; at 3.7 µM,32%
same,growth inhibition,[5]; [17],27%
same,growth inhibition,[5]; at 11.0 µM,83% (active)
same,growth inhibition,[5]; at 33.0 µM,96% (active)
same,growth inhibition,[5]; [18],99% (active)
same,growth inhibition,[5]; at 50.0 µM,46.1%
same,growth inhibition,[5]; at 100.0 µM,93% (active)
same,growth inhibition,[6]; at 1.2 µM,15%
same,growth inhibition,[6]; at 3.7 µM,30%
same,growth inhibition,[6]; [17],44%
same,growth inhibition,[6]; at 11.0 µM,72% (active)
same,growth inhibition,[6]; at 33.0 µM,97% (active)
same,growth inhibition,[6]; [18],99% (active)
same,growth inhibition,[6]; at 50.0 µM,47.7%
same,growth inhibition,[6]; at 100.0 µM,97% (active)
same,growth inhibition,[7]; at 1.2 µM,10%
same,growth inhibition,[7]; at 3.7 µM,25%
same,growth inhibition,[7]; at 11.0 µM,61%
same,growth inhibition,[7]; at 33.0 µM,98% (active)
same,growth inhibition,[7]; at 100.0 µM,97% (active)
same,growth inhibition,[8]; [17],17%
same,growth inhibition,[8]; [18],99% (active)
same,growth inhibition,[8]; at 50.0 µM,58.2%
same,growth inhibition,[9]; at 1.2 µM,1%
same,growth inhibition,[9]; at 3.7 µM,12%
same,growth inhibition,[9]; at 11.0 µM,35%
same,growth inhibition,[9]; at 33.0 µM,92% (active)
same,growth inhibition,[9]; at 100.0 µM,96% (active)
same,growth inhibition,[10]; [17],7%
same,growth inhibition,[10]; [18],98% (active)
same,growth inhibition,[10]; at 50.0 µM,24.2%
same,growth inhibition,[11]; at 1.2 µM,-9%
same,growth inhibition,[11]; at 3.7 µM,1%
same,growth inhibition,[11]; [17],8%
same,growth inhibition,[11]; at 11.0 µM,37%
same,growth inhibition,[11]; at 33.0 µM,94% (active)
same,growth inhibition,[11]; [18],98% (active)
same,growth inhibition,[11]; at 50.0 µM,48.6%
same,growth inhibition,[11]; at 100.0 µM,97% (active)
same,growth inhibition,[12]; at 1.2 µM,1%
same,growth inhibition,[12]; at 3.7 µM,15%
same,growth inhibition,[12]; at 11.0 µM,46%
same,growth inhibition,[12]; at 33.0 µM,98% (active)
same,growth inhibition,[12]; at 100.0 µM,96% (active)
same,growth inhibition,[13]; at 1.2 µM,13%
same,growth inhibition,[13]; at 3.7 µM,24%
same,growth inhibition,[13]; at 11.0 µM,74% (active)
same,growth inhibition,[13]; at 33.0 µM,98% (active)
same,growth inhibition,[13]; at 100.0 µM,97% (active)
same,growth inhibition,[15]; [17],67%
same,growth inhibition,[15]; [18],98% (active)
same,growth inhibition,[15]; at 50.0 µM,40.6%
same,growth inhibition,[16]; at 1.2 µM,10%
same,growth inhibition,[16]; at 3.7 µM,30%
same,growth inhibition,[16]; at 11.0 µM,85% (active)
same,growth inhibition,[16]; at 33.0 µM,96% (active)
same,growth inhibition,[16]; at 100.0 µM,95% (active)
